Experimental data as given in PubChem BioAssay (NCATS).
Inconclusive results are not listed. A number with no mark means an inactive call. Calls of active or inactive are those of the source. Calls follow the shape of the dose curve; as a rule, active = well fitted inhibition curve with a large enough effect; inconclusive = small, poorly fitted or top-dose-only effect; inactive = flat fitted curve, though single readings scatter.

experiment: BET inhibitor-based combinations targeting novel dependencies in MECOM-rearranged (r) AML: AML-191 cell line (AID 2202236; also: nearly all actives have a fitted effect of over 35% in size;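 as to viability (% of control): plate controls were vehicle wells for no effect and wells without cells for full effect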); conditions: AML-191 viability, CellTiter-Glo luminescence, 48 h; series mostly up to 46 µM; viability (% of control): at the top concentration
Description: Ecotropic viral insertion site 1 (EVI1) is located on chromosome 3q26.2 as part of the MECOM (MDS and EVI1 complex) locus. Under normal hematopoiesis, EVI1 is a regulator of hematopoietic stem cell maintenance and self-renewal and EVI1 levels decrease as the cells differentiate. In approximately 5-10% of de novo acute myeloid leukemia (AML) EVI1 is aberrantly expressed, including Chromosomal inv(3)(q21;q26.2) or t(3;3)(q21;q26.2) alterations (MECOM-r) that account for about 50% of AML with EVI1 overexpression 31. AMLs with high levels of EVI1 have a poor prognosis and an overall survival time averaging between 10-14 months. EVI1 overexpression confers resistance in leukemia cells, highlighting the need to develop new targeted therapies for EVI1 overexpressing AMLs.
Here, we performed an unbiased chemical drug screening by evaluating the single agent activity of a collection of 2,480 oncology-focused, approved and investigational drugs (NCATS Mechanism Interrogation Plates, MIPE v5.0) against a panel of seven AML cell lines. These included four MECOM-r cell-lines (AML-191, AML-194, UCSD-AML1 and HNT-34) and three non-MECOM-r AMLs (MV4-11, OCI-AML3 and SET-2). Exploiting the mechanistic redundancy built in the library, we identified target-level sensitivities in MECOM-r AML cells and relative activity as compared to other AML subtypes.
A collection of 2480 mechanistically annotated dugs (MIPE v5.0) was used to screen four 3q26.2 rearranged AML cell lines and three non-3q26.2 rearranged AML cell lines. This library purposely exploits redundancy by including multiple inhibitors of key onco-targets, while simultaneously encompassing mechanistic diversity, targeting more than 800 distinct mechanisms of action. Briefly, cells were seeded in 5 uL of growth media using a Multidrop Combi dispenser into 1536 well white polystyrene tissue culture treated plates (Corning) at a density of 500cells/well. For each cell-line, for each of the 2480 drugs in MIPE v5.0 library, an 11-point dose curve was generated via a 1536 pin-tool. Plates were incubated for 48 hr at standard incubator conditions, covered by a stainless steel gasketed lid to prevent evaporation. Cell viability was determined by luminescence based, Cell Titer Glo assay (Promega). In detail, 3 uL of Cell Titer Glo were added to each well and plates were incubated at room temperature for 15 min with a stainless-steel lid in place. Luminescence readings were taken using a Viewlux (PerkinElmer) with a 2 s exposure time per plate. Compound dose-response curves were normalized to DMSO and empty well controls on each plate. Quantitative drug activity data from dose-response curves was determined utilizing area Under the Curve (AUC) and Z-transformed AUC (Z-AUC, a mean-centering transformation applied to each individual cell-line screened).
Potency is read from the fitted curve at half-maximal effect.

Row | SMILES | viability (% of control) | Potency
1 | C[C@]12CC[C@H]3[C@@H](CCC4=CC(=O)CC[C@@]43C)[C@H]1CC[C@H]2OC(=O)CCC1CCCC1 | 100% | –
2 | NC(=O)[C@@H](CC1CC1)[C@@H](CCC(F)(F)F)C(=O)N[C@H]1N=C(c2ccccc2)c2cccc(F)c2NC1=O | 112% | –
3 | C[C@]12Cc3cn[nH]c3C[C@@H]1CC[C@@H]1[C@@H]2CC[C@@]2(C)[C@H]1CC[C@]2(C)O | 91.9% | –
4 | C[C@@H](C1CC[C@@]2(O)C3=CC(=O)[C@@H]4C[C@@H](O)[C@@H](O)C[C@]4(C)[C@H]3CC[C@]12C)[C@H](O)CCC(C)(C)O (stereo not given in full) | 102% | –
5 | C#CC1(O)CCC2C3CCC4=CC(=O)CCC4(C)C3CCC21C (stereo not given) | 93.1% | –
6 | C[C@]12CC[C@@H]3[C@@H](CCC4=CC(=O)CC[C@@H]43)[C@@H]1CC[C@@H]2OC(=O)CCc1ccccc1 | 93.1% | –
7 | COc1ccc(N(C(=O)Oc2c(C)cccc2C)c2ccnc(Nc3ccc(N4CCN(C)CC4)cc3)n2)c(OC)c1 | – | 2630 nM (active)
8 | O=C(O)CNC(=O)c1c(O)c2ccccc2n(Cc2ccccc2)c1=O | 96% | –
9 | COC(=O)[C@@]12OC[C@]34[C@H]([C@@H](O)[C@@H]1O)[C@@]1(C)CC(=O)C(O)=C(C)[C@@H]1C[C@H]3OC(=O)[C@H](OC(=O)/C=C(\C)C(C)C)[C@@H]24 | – | 6.6 nM (active)
10 | Cn1c(COP(=O)(NCCBr)NCCBr)cnc1[N+](=O)[O-] | 112% | –
11 | CC[C@@]1(O)C(=O)OCc2c1cc1n(c2=O)Cc2cc3ccccc3nc2-1 | – | 20.9 nM (active)
12 | C[C@]12CCC(=O)C(O)=C1CC[C@@H]1[C@@H]2CC[C@]2(C)C(=O)CC[C@@H]12 | 85.3% [at 92.2 µM] | –
13 | COc1ccc(C(=O)c2c(C)n(CCN3CCOCC3)c3cc(I)ccc23)cc1 | – | 6610 nM (active)
14 | O=c1[nH]c2ccccc2n1CCCN1CCC(n2c(=O)[nH]c3cc(Cl)ccc32)CC1 | 99.8% | –
15 | C=C(C)[C@H]1Cc2c(ccc3c2O[C@@H]2COc4cc(OC)c(OC)cc4[C@@H]2C3=O)O1 | – | 934 nM (active)
16 | COc1cc2cc(c1Cl)N(C)C(=O)C[C@H](OC(=O)C(C)C)[C@]1(C)O[C@@H]1[C@H](C)[C@@H]1C[C@@](O)(NC(=O)O1)[C@H](OC)/C=C/C=C(\C)C2 | 8.31% | –
17 | C[C@H]1CCC/C=C/C2C[C@H](O)C[C@H]2[C@H](O)/C=C/C(=O)O1 (stereo not given in full) | – | 332 nM (active)
18 | C[C@H](Nc1ncnc2nc[nH]c12)c1nc2ccc(F)cc2c(=O)n1-c1ccccc1 | – | 5250 nM (active)
19 | Cc1c(N)nc([C@H](CC(N)=O)NC[C@@H](N)C(N)=O)nc1C(=O)N[C@H](C(=O)N[C@@H](C)[C@H](O)[C@@H](C)C(=O)N[C@@H](C(=O)NCCc1nc(-c2nc(C(=O)NCCC[S+](C)C)cs2)cs1)[C@@H](C)O)C(O[C@H]1O[C@H](CO)[C@H](O)[C@@H](O)[C@H]1O[C@H]1O[C@H](CO)[C@@H](O)[C@H](OC(N)=O)[C@@H]1O)c1cnc[nH]1 (stereo not given in full) | 83.7% [at 15.6 µM] | –
20 | CN1C(=O)CCS(=O)(=O)C1c1ccc(Cl)cc1 (stereo not given) | 107% | –

Row | SMILES | viability (% of control) | Potency
21 | C/C(=C\c1csc(C)n1)[C@@H]1C[C@@H]2O[C@]2(C)CCC[C@H](C)[C@H](O)[C@@H](C)C(=O)C(C)(C)[C@@H](O)CC(=O)O1 | – | 10.5 nM (active)
22 | CC(C)C[C@H](CN)CC(=O)O | 109% | –
23 | COc1cccc2c1C(=O)c1c(O)c3c(c(O)c1C2=O)C[C@@](O)(C(=O)CO)CC3OC1CC(N2CCOC(OC)C2)C(O)C(C)O1 (stereo not given in full) | – | 5.3 nM (active)
24 | C[C@@H]1CC[C@@]2(OC1)O[C@H]1C[C@H]3[C@@H]4CC=C5C[C@@H](O[C@@H]6O[C@H](CO)[C@@H](O[C@@H]7O[C@@H](C)[C@H](O)[C@@H](O)[C@H]7O)[C@H](O)[C@H]6O[C@@H]6O[C@@H](C)[C@H](O)[C@@H](O)[C@H]6O)CC[C@]5(C)[C@H]4CC[C@]3(C)[C@H]1[C@@H]2C | – | 5250 nM (active)
25 | COc1cc2c(cc1F)C(c1ccccc1Cl)=Nc1c(n[nH]c1C)N2 | – | 1660 nM (active)
26 | CN(C)[C@@H]1C(=O)C(C(N)=O)=C(O)[C@@]2(O)C(=O)C3=C(O)c4c(O)cccc4[C@@](C)(O)[C@H]3C[C@@H]12 | 69.7% | –
27 | COc1cc(C)[nH]c(=O)c1CNC(=O)c1c(C)n([C@H](C)C2CCN(CC(F)(F)F)CC2)c2ccccc12 | 95.7% | –
28 | CCCN1CCO[C@@H]2c3cc(O)ccc3OC[C@H]21 | 98.8% | –
29 | CCCCCC[C@H]1C(=O)O[C@H](C)[C@H](NC(=O)c2cccc(NC=O)c2O)C(=O)O[C@@H](C)[C@@H]1OC(=O)CC(C)C | – | 263 nM (active)
30 | CN(C)CCN(C)CCc1ccc(Cl)c(Cl)c1 | 87.1% | –
31 | CC1(C)CC[C@]2(NC(=O)C(C)(F)F)CC[C@]3(C)[C@H](C(=O)C=C4[C@@]5(C)C=C(C#N)C(=O)C(C)(C)[C@@H]5CC[C@]43C)[C@@H]2C1 | – | 1860 nM (active)
32 | COc1ccc(C(=O)c2c(C)n(CCN3CCOCC3)c3ccccc23)cc1 | – | 2630 nM (active)
33 | C[C@@]12OC(=O)[C@]1([C@@H](O)[C@@H]1C=CCCC1)NC(=O)[C@@H]2CCCl | – | 26.3 nM (active)
34 | Cc1ccccc1-n1c(Cn2ncc3c(N)ncnc32)nc2cccc(C)c2c1=O | 93.2% | –
35 | CC(C)CC(N(C)C)C1(c2ccc(Cl)cc2)CCC1 (stereo not given) | 102% | –
36 | Cc1sc2c(c1C)C(c1ccc(Cl)cc1)=N[C@@H](CC(=O)OC(C)(C)C)c1nnc(C)n1-2 | – | 662 nM (active)
37 | COc1cc(C)[nH]c(=O)c1CNC(=O)c1c(C)n([C@H](C)C2CCOCC2)c2ccccc12 | 82.9% | –
38 | CC(C)(C)c1cc(C=C(C#N)C#N)cc(Br)c1O | – | 18600 nM (active)
39 | COc1cc([C@@H]2c3cc4c(cc3[C@@H](O)C3COC(=O)C32)OCO4)cc(OC)c1O (stereo not given in full) | – | 296 nM (active)
40 | COC1(CS(=O)c2ccccc2)CCN(CCc2c[nH]c3ccc(F)cc23)CC1 (stereo not given) | 103% | –
